PubChem BioAssay (Tox21)
Values without a mark were called inactive. Records with an inconclusive call do not appear. A call without a number means that no potency is given here. Active and inactive are the calls of the source. Unless noted, calls follow the shape of the dose curve; as a rule, active = well fitted curve in the direction sought with a large enough effect in the repeat runs; inconclusive = weak or mixed curves; inactive = no such curve, though single readings can be large; an effect the other way counts as inactive or inconclusive.

Columns and labels:
[1] = qHTS RealTime-Glo MT Cell Viability Assay in HEK293 cells - 8 hour (AID 1224887); also: top concentration of the series differs between compounds; nearly all actives have a fitted effect of over 50% in size
Outline: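 Kinetic, non-lysing viability readout. Seed HEK293 (600/well) with reagent, incubate 5 h at 37 C/5% CO2, pin 23 nL compound in DMSO, incubate at 37 C, read luminescence at 0, 8, 16, 24, 32, 40 h.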

[2] = A CellTox Green Cytotoxicity Assay to monitor cytotoxicity in HepG2 cells - 8 hour (AID 1224890); also: nearly all actives have a fitted effect of over 45% in size
Outline: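 Cytotoxicity was tracked as dead-cell DNA fluorescence in HepG2 cells treated with test compounds at 37 C; each time-point value comes from one kinetic series spanning 0, 8, 16, 24, 32 and 40 h.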

[3] = qHTS assay to identify small molecule antagonists of the estrogen receptor alpha (ER-alpha) signaling pathway using the BG1 cell line in the presence of 0.1 nM 17-beta-estradiol - cell viability counter screen (AID 1259241); also: nearly all actives have a fitted effect of over 40% in size
Outline: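 Viability in VM7Luc4E2 cells after 22 hr compound exposure under 0.1 nM 17beta-estradiol stimulation, by CellTiter-Fluor.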

[4] = qHTS assay to identify small molecule antagonists of the androgen receptor (AR) signaling pathway using the MDA cell line in the presence of 0.5 nM R1881 - cell viability counter screen (AID 1259242); also: nearly all actives have a fitted effect of over 45% in size
Outline: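 Cells seeded at 3,000/well and allowed 5 hr at 37C, 0% CO2 before compound transfer and R1881 (0.5 nM final) addition; 16 hr later, live-cell protease fluorescence indicated cytotoxicity.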

[5] = qHTS assay to identify small molecule HDAC inhibitors (AID 1259364);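 also: wild-type HCT-116 cells with endogenous class I/II HDAC activity; top concentration of the series differs between compounds; nearly all actives have a fitted effect of over 45% in size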
Outline: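 HCT-116 wt cells, 1,500/well, overnight attach. Compounds (DMSO) 2 h, 37 °C. HDAC-Glo I/II, 30 min RT. Luminescence.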

[6] = qHTS assay to identify small molecule HDAC inhibitors - cell viability counter screen (AID 1259365); also: series mostly up to about 92 µM; nearly all actives have a fitted effect of over 50% in size
Outline: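 Cytotoxicity was gauged in wild-type HCT-116 cells after a brief 2hr treatment with DMSO-dissolved compounds at 37C and 5% CO2, using CellTiter-Glo luminescence developed for 30min at room temperature.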

[7] = qHTS assay to identify small molecule agonists of the sonic hedgehog signaling (Shh) pathway - cell viability counter screen (AID 1259366); also: nearly all actives have a fitted effect of over 50% in size
Outline: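 Stable Gli1-Luc NIH/3T3 clone, 2,000 cells/well. Compound exposure 24hr at 37C. Read-out: CellTiter-Fluor fluorescence.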

[8] = qHTS assay to identify small molecule antagonists of the sonic hedgehog signaling (Shh) pathway - cell viability counter screen (AID 1259367); also: nearly all actives have a fitted effect of over 55% in size
Outline: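 Conditioned medium drove Shh signaling in 3T3 Gli1-Luc cells exposed to compounds at 37C and 5% CO2. Viability was determined from CellTiter-Fluor fluorescence, with reagent incubated 1 hr after 23 hr of treatment.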

[9] = qHTS assay to identify small molecule antagonists of the sonic hedgehog signaling (Shh) pathway (AID 1259369; calls by dose curve; also: nearly all actives have a fitted effect of over 45% in size)
Outline: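 Read-out is luminescence from a firefly luciferase gene controlled by the Gli1 response element, in 3T3Gli1-Luc cells pre-incubated 4hr then exposed to compounds and conditioned medium for 24hr.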

[10] = target: Estrogen receptor beta (Homo sapiens) (UniProt Q92731); test: qHTS assay to identify small molecule agonists of the estrogen receptor beta (ER-beta) signaling pathway (AID 1259377; active = well fitted activation curve with a large enough effect in the signal ratio in the repeat runs, not every such curve was filed as active; the % refers to the signal ratio)
Chain of Estrogen receptor beta (Homo sapiens) (Q92731 whole entry, looked up): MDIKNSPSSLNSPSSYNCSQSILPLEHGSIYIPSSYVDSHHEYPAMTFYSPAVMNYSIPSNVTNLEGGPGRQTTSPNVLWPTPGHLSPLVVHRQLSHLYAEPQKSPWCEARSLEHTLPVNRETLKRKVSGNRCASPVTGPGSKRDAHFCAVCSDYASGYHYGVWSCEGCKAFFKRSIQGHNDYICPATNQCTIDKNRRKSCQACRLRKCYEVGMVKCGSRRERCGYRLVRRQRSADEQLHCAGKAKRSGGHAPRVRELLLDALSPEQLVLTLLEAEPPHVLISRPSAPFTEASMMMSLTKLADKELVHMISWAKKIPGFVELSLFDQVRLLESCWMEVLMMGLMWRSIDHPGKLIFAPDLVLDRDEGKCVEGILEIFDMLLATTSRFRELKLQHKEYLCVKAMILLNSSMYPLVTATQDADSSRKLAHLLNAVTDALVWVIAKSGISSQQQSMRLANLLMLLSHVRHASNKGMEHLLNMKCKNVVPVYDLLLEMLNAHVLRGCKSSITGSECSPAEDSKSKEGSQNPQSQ
Outline: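 Measured by fluorescence intensity from a B/G FRET beta-lactamase substrate (2 h, room temperature) in ER-beta-UAS-bla HEK293T cells treated with DMSO-dissolved compounds for 16 hr at 37C and 5% CO2.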

[11] = target: Estrogen receptor beta (Homo sapiens) (UniProt Q92731); test: qHTS assay to identify small molecule antagonists of the estrogen receptor beta (ER-beta) signaling pathway (AID 1259378; active = well fitted inhibition curve with a large enough effect in the signal ratio in the repeat runs, not every such curve was filed as active; the % refers to the signal ratio)
Outline: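 ER-beta-UAS-bla HEK293T (GripTite) cells in 2% charcoal-stripped FBS medium were preincubated 6 hr at 37C, dosed with compound, then stimulated with 1 nM E2 (final) for 16 hr; beta-lactamase reporter read by B/G FRET fluorescence after 2 hr substrate loading.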

[12] = qHTS assay to identify small molecule agonists of the androgen receptor (AR) signaling pathway in the presence of an antagonist - cell viability counter screen (AID 1259379); also: nearly all actives have a fitted effect of over 25% in size; also: potency is read from the fitted curve at half-maximal effect;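 as to activity change, negative = cytotoxicity: MDA-kb2 human breast cancer cells carrying an MMTV luciferase reporter; series mostly up to about 92 µM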
Outline: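 Each compound was tested at 15 concentrations on MDA-kb2 cells in the presence of 3.0uM nilutamide. Viability was measured by CellTiter-Fluor fluorescence after a 16 hr incubation at 37C in a CO2-free atmosphere.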

[13] = qHTS assay to identify small molecule agonists of the estrogen receptor beta (ER-beta) signaling pathway - cell viability counter screen (AID 1259380); also: nearly all actives have a fitted effect of over 30% in size
Outline: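 Compounds dissolved in DMSO were pin-transferred onto ER-beta-UAS-bla HEK293T cells that had settled 6 hr, and exposure ran 16 hr at 37C. Following the reporter read, CellTiter-Glo luminescence after 30 min at room temperature indicated cytotoxicity.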

[14] = qHTS RealTime-Glo MT Cell Viability Assay in HepG2 cells - 0 hour (AID 1224889); also: nearly all actives have a fitted effect of over 50% in size
Outline: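 HepG2 suspension premixed with RealTime-Glo reagents is plated at 600 cells per well and left 5 h at 37 C/5% CO2. Compounds in DMSO then go in, and bioluminescence reflecting viable cell number is recorded over 40 h.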

[15] = target: Estrogen receptor (Homo sapiens) (UniProt P03372); test: qHTS assay to identify small molecule antagonists of the estrogen receptor alpha (ER-alpha) signaling pathway using the BG1 cell line in the presence of 0.1 nM 17-beta-estradiol (AID 1259244); also: nearly all actives have a fitted effect of over 50% in size
Chain of Estrogen receptor (Homo sapiens) (P03372 whole entry, looked up): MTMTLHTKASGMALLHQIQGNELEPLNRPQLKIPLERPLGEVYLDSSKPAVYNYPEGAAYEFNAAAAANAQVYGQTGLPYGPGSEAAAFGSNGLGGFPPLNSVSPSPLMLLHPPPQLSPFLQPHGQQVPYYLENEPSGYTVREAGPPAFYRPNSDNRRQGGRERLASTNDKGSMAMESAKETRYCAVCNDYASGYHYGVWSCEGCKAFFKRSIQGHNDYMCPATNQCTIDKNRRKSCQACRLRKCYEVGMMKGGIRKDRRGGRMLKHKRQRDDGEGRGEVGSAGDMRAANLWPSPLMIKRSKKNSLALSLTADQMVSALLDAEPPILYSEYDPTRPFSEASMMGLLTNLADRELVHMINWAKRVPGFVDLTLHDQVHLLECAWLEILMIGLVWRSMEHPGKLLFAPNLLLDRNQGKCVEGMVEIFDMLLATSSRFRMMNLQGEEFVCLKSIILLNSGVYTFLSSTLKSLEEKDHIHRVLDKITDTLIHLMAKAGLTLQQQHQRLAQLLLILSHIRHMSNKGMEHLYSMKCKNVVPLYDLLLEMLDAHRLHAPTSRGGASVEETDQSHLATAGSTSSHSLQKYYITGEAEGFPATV
Outline: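 Luciferase signal from VM7Luc4E2 ERE-reporter cells, co-dosed with test compound and 0.1 nM final 17beta-estradiol for 22 h, read with ONE-Glo.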

[16] = qHTS assay to identify small molecule agonists of the sonic hedgehog signaling (Shh) pathway (AID 1259368; calls by dose curve;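 also: NIH/3T3-derived 3T3Gli1-Luc cells carrying a stable Gli1-driven firefly luciferase reporter; series mostly up to about 92 µM; nearly all actives have a fitted effect of over 15% in size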)
Outline: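 Following a 24 hr incubation with DMSO-dissolved compounds at 37 C, 5% CO2, Gli1-Luc NIH/3T3-derived cells received luciferase reagent for 30 min at room temperature prior to luminescence measurement.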

[17] = A CellTox Green Cytotoxicity Assay to monitor cytotoxicity in HEK293 cells - 16 hour (AID 1224888); also: nearly all actives have a fitted effect of over 35% in size
Outline: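 Real-time, in one plate: 600 HEK293 cells/well with dead-cell DNA dye, pinned compound after 5 h, 37 C incubation over 40 h; viable cells give no appreciable fluorescence.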

[18] = qHTS assay to identify small molecule phospholipidosis (PLD) inducers (AID 1259344; active = well fitted curve in the direction sought with a large enough effect; an effect the other way counts as inactive or inconclusive)
Outline: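 After 4 h attachment on collagen I, HepG2 cells were dosed with compound alongside LipidTOX Red, kept 24 h at 37 C, fixed, and imaged for lamellar phospholipid pits.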

[19] = target: Androgen receptor (Homo sapiens) (UniProt P10275); test: qHTS assay to identify small molecule antagonists of the androgen receptor (AR) signaling pathway using the MDA cell line in the presence of 0.5 nM R1881 (AID 1259243); also: nearly all actives have a fitted effect of over 50% in size
Chain of Androgen receptor (Homo sapiens) (P10275 whole entry, looked up): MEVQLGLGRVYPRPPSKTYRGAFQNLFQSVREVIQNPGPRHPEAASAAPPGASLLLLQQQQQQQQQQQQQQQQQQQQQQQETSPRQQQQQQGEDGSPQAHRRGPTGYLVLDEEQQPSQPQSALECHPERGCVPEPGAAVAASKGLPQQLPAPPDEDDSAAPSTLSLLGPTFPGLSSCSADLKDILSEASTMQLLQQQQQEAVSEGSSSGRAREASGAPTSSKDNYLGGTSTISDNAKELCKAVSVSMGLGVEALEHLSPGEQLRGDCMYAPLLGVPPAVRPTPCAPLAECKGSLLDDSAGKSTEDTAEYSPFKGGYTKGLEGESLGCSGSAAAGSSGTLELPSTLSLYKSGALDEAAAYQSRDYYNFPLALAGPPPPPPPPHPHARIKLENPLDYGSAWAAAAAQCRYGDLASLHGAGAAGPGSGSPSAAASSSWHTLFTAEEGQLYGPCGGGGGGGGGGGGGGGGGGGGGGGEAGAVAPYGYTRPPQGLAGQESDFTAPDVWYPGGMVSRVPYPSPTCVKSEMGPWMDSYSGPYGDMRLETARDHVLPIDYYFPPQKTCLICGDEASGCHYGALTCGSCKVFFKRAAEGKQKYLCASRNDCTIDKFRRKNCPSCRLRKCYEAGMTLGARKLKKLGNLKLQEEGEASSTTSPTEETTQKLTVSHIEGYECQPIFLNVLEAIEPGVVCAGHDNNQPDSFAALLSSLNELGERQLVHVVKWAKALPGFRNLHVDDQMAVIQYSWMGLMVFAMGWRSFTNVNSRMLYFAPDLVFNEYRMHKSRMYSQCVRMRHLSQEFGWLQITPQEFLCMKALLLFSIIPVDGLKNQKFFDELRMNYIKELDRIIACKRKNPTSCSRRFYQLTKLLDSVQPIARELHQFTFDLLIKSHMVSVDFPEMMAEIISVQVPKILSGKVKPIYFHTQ
Outline: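 Luminescence from an AR/GR-responsive MMTV-luciferase construct in MDA-kb2 breast carcinoma cells, read 30 min after ONE-Glo, following 16 hr co-treatment with compounds and 0.5 nM R1881.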

In the case of `Cc1ccc(S(=O)(=O)NC(=O)NC2CCCCCCC2)cc1`, the Potency [1] is reported as “inactive”, the Potency [2] is reported as “inactive” and the Potency [3] is reported as “inactive”. For the same compound, the Potency [4] was “inactive”, the Potency [5] was “inactive” and the outcome [6] was “inactive”. The Potency [7] was “inactive”, the Potency [8] was “inactive” and the Potency [9] was “inactive”. The Potency [10] was “inactive”, the outcome [11] was “inactive” and the Potency [12] was “inactive”. The outcome [13] was “inactive”.

In the case of `CC(C)COC(=O)CCCCC(=O)OCC(C)C`, the Potency [1] is reported as “inactive”, the Potency [14] is reported as “inactive” and the Potency [2] is reported as “inactive”. For the same compound, the Potency [3] was “inactive”, the Potency [4] was “inactive” and the Potency [5] was “inactive”. The outcome [6] was “inactive”, the Potency [7] was “inactive” and the Potency [9] was “inactive”. The Potency [12] was “inactive” and the outcome [13] was “inactive”.

In the case of `CCC(O)C(C)(C)C` (stereo not given), the Potency [1] is reported as “inactive”, the Potency [14] is reported as “inactive” and the Potency [2] is reported as “inactive”. For the same compound, the Potency [3] was “inactive”, the Potency [4] was “inactive” and the Potency [15] was “inactive”. For the same compound, the Potency [8] was “inactive”, the outcome [16] was “inactive” and the Potency [9] was “inactive”. For the same compound, the Potency [12] was “inactive” and the outcome [13] was “inactive”.

With `CCNC(=O)NCCCOc1cccc(CN2CCCCC2)c1` the Potency [1] was “inactive”, the Potency [17] was “inactive” and the Potency [14] was “inactive”. The Potency [2] was “inactive”, the Potency [3] was “inactive” and the Potency [15] was “inactive”. For the same compound, the outcome [6] was “inactive”, the Potency [7] was “inactive” and the Potency [8] was “inactive”. The outcome [16] was “inactive”, the Potency [9] was “inactive” and the Potency [12] was “inactive”. For the same compound, the outcome [13] was “inactive”.

In the case of `CCOC(=O)OCC/C(SC(=O)OCC)=C(\C)N(C=O)Cc1cnc(C)nc1N`, the Potency [1] is reported as “inactive”, the Potency [17] is reported as “inactive” and the Potency [14] is reported as “inactive”. The Potency [3] was “inactive”, the Potency [4] was “inactive” and the PLD induction [18] was 2.13% [at 1.53 µM]. The Potency [5] was “inactive”, the outcome [6] was “inactive” and the Potency [7] was “inactive”. For the same compound, the Potency [8] was “inactive”, the outcome [16] was “inactive” and the Potency [9] was “inactive”. For the same compound, the Potency [10] was “inactive”, the outcome [11] was “inactive” and the Potency [12] was “inactive”. The outcome [13] was “inactive”.

With `Cc1nc(C)nc(N2C[C@@H](C)N(c3ccnc([C@@H](C)O)n3)[C@@H](C)C2)n1` the Potency [1] was “inactive”, the Potency [17] was “inactive” and the Potency [14] was “inactive”. For the same compound, the Potency [2] was “inactive”, the Potency [3] was “inactive” and the Potency [4] was “inactive”. The Potency [5] was “inactive”, the outcome [6] was “inactive” and the Potency [7] was “inactive”. For the same compound, the Potency [8] was “inactive”, the outcome [16] was “inactive” and the Potency [9] was “inactive”. For the same compound, the Potency [12] was “inactive”.

For `CCCCC(C)C(=O)O` (stereo not given), the Potency [1] was “inactive”, the Potency [17] was “inactive” and the Potency [3] was “inactive”. The Potency [4] was “inactive”, the Potency [5] was “inactive” and the outcome [6] was “inactive”. For the same compound, the Potency [7] was “inactive”, the Potency [8] was “inactive” and the outcome [16] was “inactive”. The Potency [9] was “inactive”, the outcome [11] was “inactive” and the Potency [12] was “inactive”. The outcome [13] was “inactive”.

For `CNC(=O)NC`, the Potency [1] was “inactive”, the Potency [17] was “inactive” and the Potency [14] was “inactive”. For the same compound, the Potency [2] was “inactive”, the Potency [3] was “inactive” and the outcome [19] was “inactive”. The Potency [15] was “inactive”, the Potency [5] was “inactive” and the outcome [6] was “inactive”. For the same compound, the Potency [7] was “inactive”, the Potency [8] was “inactive” and the outcome [16] was “inactive”. For the same compound, the Potency [9] was “inactive”, the Potency [10] was “inactive” and the outcome [11] was “inactive”. For the same compound, the Potency [12] was “inactive” and the outcome [13] was “inactive”.

For `CC1=NN(c2ccc(S(=O)(=O)O)cc2)C(=O)C1N=Nc1ccccc1` (stereo not given), the Potency [1] was “inactive”, the Potency [17] was “inactive” and the Potency [3] was “inactive”. For the same compound, the Potency [5] was “inactive”, the outcome [16] was “inactive” and the Potency [9] was “inactive”. The Potency [12] was 30.6 µM (active) and the outcome [13] was “inactive”.

With `C=CCCCCCCCCCCC` the activity change, negative = cytotoxicity [1] was 3.08% [at 6.97 µM], the activity change [17] was -0.692% [at 6.97 µM, active compounds read high] and the activity change, negative = cytotoxicity [14] was 5.28% [at 6.97 µM]. The activity change, negative = cytotoxicity [3] was 0.186% [at 8.39 µM], the viability change, negative = cytotoxic [4] was 0.96% [at 8.39 µM] and the activity, negative = inhibition [19] was 5.11% [at 8.39 µM]. It also gave an activity change, negative = inhibition [15] of 8.3% [at 8.39 µM], an activity change, negative = inhibition [5] of 4.91% [at 8.39 µM] and an activity change, negative = cytotoxicity [6] of 4.34% [at 8.39 µM]. It also gave a viability change, negative = cytotoxic [7] of 3.1% [at 8.39 µM], a viability change, negative = cytotoxic [8] of 2.53% [at 8.39 µM] and an activity change [16] of 0.0597% [at 8.39 µM]. For the same compound, the activity change, negative = inhibition [9] was -3.37% [at 8.39 µM], the activity change, negative = cytotoxicity [12] was 0.376% [at 8.39 µM] and the activity change, negative = cytotoxicity [13] was -6.43% [at 8.39 µM].
